The list is not random: actives were taken first. Their share in the collection is about 12%.
Pf growth 48h: inhibits P. falciparum growth in the first generation, 48 h | P. falciparum luciferase growth in erythrocytes, 48 h | Potency, µM (highest dose often 28.7 µM), hits mostly inhibitors | 310,000 tested, 5.9% active | AID 504832
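First compound was added to culture medium, then infected red cells at 0.1% parasitemia and 2% hematocrit (final). After incubation at 37 C under 5% CO2, luciferase detection reagent was dispensed and light output recorded.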
HCV inh: inhibitors of hepatitis C virus infection. Potency, µM (series often up to 41.8 µM), actives largely listed as inhibitors. AID 651820. 340,000 tested, 3.4% active. Huh7.5.1 HCVcc-Cre infection, luciferase reporter, 44 h
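Antiviral activity was scored by luciferase reporter output from cells infected with HCVcc-Cre (~0.5 moi) in presence of compound, 44 h infection period, cells seeded 1,000/well 4 h prior.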
Pf growth 96h: P. falciparum growth inhibition at 96 hours. P. falciparum luciferase reporter growth, 96 h. Potency, µM (series often up to 28.7 µM), hits mostly inhibitors. 320,000 tested, 6.9% active. AID 504834
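Compounds incubated with erythrocytes infected by luciferase-expressing P. falciparum (2% hematocrit, 0.05% parasitemia final) for 96 hours, 37 C in 5% CO2. Growth inhibition scored as decreased luciferase luminescence.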
AMA1-RON2 inh: AMA1-RON2 (P. falciparum) interaction inhibition. AlphaScreen AMA1-biotinylated RON2 peptide binding. Potency, µM (doses to about 58.2 µM), most hits filed as inhibitors. 360,000 tested, 0.2% active; further: nearly all actives have a fitted effect of over 45% in size
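AMA1 (3D7) with his tag at 25 nM final met compounds first, then biotinylated RON2 peptide at 25 nM; detection used donor plus acceptor beads, 10 µg/mL apiece, read by AlphaScreen after 30 min at room temperature.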
NS1 function inh: inhibitors of influenza NS1 protein function; Potency, µM (series often up to 46.1 µM); 270,000 tested, 0.4% active; AID 2326; calls by dose curve; further: actives are rising curves; nearly all actives have a fitted effect of over 50% in size
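Compounds were scored for reversing the slow growth caused by influenza A NS1 in S. cerevisiae, measured by optical density at 600 nm. Assay medium contained 2% galactose at pH 6.0; NS1-free yeast of the same strain were the positive control.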
SARS PLpro yeast: blocks SARS-CoV papain-like protease in a yeast assay. 330,000 tested, 0.19% active. AID 485353. Potency, µM (series often up to 32.9 µM), hits mostly activators. S. cerevisiae expressing SARS-CoV PLpro, growth rescue; calls by dose curve; further: nearly all actives have a fitted effect of over 55% in size
Each line names hits and unclear results; the compound was inactive in the other large screens. Unless noted, the call rests on the fitted dose curve; in most records, active means well fitted curve in the direction sought with a large enough effect; inconclusive means small, poorly fitted or top-dose-only effect, or another doubt; inactive means no such curve, though single readings can be large; an effect the other way counts as inactive or inconclusive.

O=C(Nc1nnc(C2CC2)o1)c1ccc(S(=O)(=O)N2CCCc3ccccc32)cc1	Pf growth 96h inconclusive (no result: Pf growth 48h)
Cc1cc(NC(=O)CSc2nc3c(sc4ccccc43)c(=O)n2CCCN2CCOCC2)n[nH]1	HCV inh 5.6µM, Pf growth 96h inconclusive (no result: Pf growth 48h)
CC(=O)Nc1ccc(S(=O)(=O)NCC(=O)OCC(=O)NCCc2ccccc2)cc1	none (no result: Pf growth 48h, HCV inh, Pf growth 96h, NS1 function inh, SARS PLpro yeast)
Cn1cc(Cl)c(C(=O)N/N=C/c2ccc3c4c(cccc24)CC3)n1	HCV inh inconclusive
COc1ccc(C(=O)Nc2ccccn2)cc1S(=O)(=O)N1CCOCC1	none
C(=N\Nc1nc(Nc2ccccc2)nc(Nc2ccccc2)n1)/c1ccncc1	none
Cn1nccc1C(=O)Nc1cccc(S(=O)(=O)N2CCOCC2)c1	none
CCCCn1c(O)c(N=Nc2ccccc2O)c2ccccc21	Pf growth 48h 6.57µM, HCV inh inconclusive (no result: NS1 function inh)
COc1ccccc1CNC(=O)COc1cc2c(c3oc(=O)cc(C)c13)CCC(C)(C)O2	Pf growth 48h inconclusive, HCV inh 3.5µM, Pf growth 96h 3.7µM
O=C(COC(=O)CNC(=O)c1cccc(OC(F)F)c1)NNC(=O)c1ccccc1	Pf growth 96h inconclusive (no result: NS1 function inh)
CC(C)C(=O)NC(c1ccc([N+](=O)[O-])cc1)c1c(O)ccc2ccccc12 (stereo not drawn)	Pf growth 48h 1.85µM, Pf growth 96h 2.62µM
COc1ccc(-c2[nH]ncc2Oc2ccccc2OC)c(O)c1	Pf growth 48h inconclusive
COc1nc(NCC(C)C)nc(Oc2ccc(OCc3ccccc3)nn2)n1	Pf growth 48h 0.37µM
CCCCCC1=C(C(=O)OC)C(C(=O)OCC)N(S(=O)(=O)C(F)(F)F)c2ccccc21 (stereo not drawn)	HCV inh 11.2µM (no result: Pf growth 48h, Pf growth 96h, NS1 function inh)
O=C1c2ccccc2C(Nc2ccc(S(=O)(=O)N3CCOCC3)cc2)N1c1ccccn1 (stereo not drawn)	HCV inh inconclusive, Pf growth 96h 7.38µM (no result: Pf growth 48h)
O=C(C1=C[C@@H](C2CC2)C[C@@H](OCc2ccc(CO)cc2)O1)N1CCN(Cc2ccc3c(c2)OCO3)CC1	none
CCc1cccc(CC)c1-n1c(SCC(=O)N2CCc3ccccc3C2)nnc1-c1cccnc1	Pf growth 48h 11.7µM, HCV inh inconclusive, Pf growth 96h 6.57µM
CCCCCOc1ccc(Br)cc1CSC(=N)N	Pf growth 48h 10.4µM, HCV inh 7.94µM, Pf growth 96h inconclusive
COc1ccc(NC(=O)c2ccc(CN3CCc4ccccc4C3)cc2)c(OC)c1	HCV inh inconclusive
O=C(Nc1ccc(S(=O)(=O)Nc2ccc(F)cc2)cc1)c1ccc(CN2CCOCC2)cc1	Pf growth 48h inconclusive, HCV inh 1µM
Cc1nc(N2CCN(C(=O)c3ccco3)CC2)c2c3c(sc2n1)CCCC3	Pf growth 48h inconclusive, HCV inh 2.8µM, Pf growth 96h inconclusive
O=C(OCC(=O)N1CCC(c2ccccc2)=N1)c1ccc([N+](=O)[O-])s1	Pf growth 48h inconclusive, HCV inh inconclusive, Pf growth 96h inconclusive, AMA1-RON2 inh inconclusive (no result: NS1 function inh)
CC(=O)Nc1cccc(-c2cnc(N)c(C(=O)c3cccnc3)n2)c1	HCV inh 11µM (no result: Pf growth 48h, Pf growth 96h, NS1 function inh)
CCCCN=c1scc(-c2ccc3c(c2)NC(=O)CO3)n1N=C1CCCC1	HCV inh 7.94µM, Pf growth 96h 9.28µM (no result: Pf growth 48h)
Cc1cccc(OCC(=O)Nc2ccc3c(c2)nc(CCN2CCN(c4ccccn4)CC2)n3C)c1	Pf growth 48h inconclusive, HCV inh 6.31µM, Pf growth 96h inconclusive
COc1ccc(NC(=O)C2c3ccccc3OCC(=O)N2CCc2ccccc2)cc1 (stereo not drawn)	none (no result: Pf growth 48h, HCV inh, Pf growth 96h, NS1 function inh, SARS PLpro yeast)
Cc1cc(C)n2nc(SCC(=O)NC3CCCCC3)nc2n1	Pf growth 96h 13.1µM
O=C(Cn1ncc(Cl)c(Cl)c1=O)NC(=O)NC1CCCCC1	HCV inh 0.63µM (no result: Pf growth 48h, Pf growth 96h, NS1 function inh)
CC(OC(=O)CN1C(=O)NC2(CCCC2)C1=O)C(=O)c1ccccc1 (stereo not drawn)	none (no result: NS1 function inh)
O=C(CCl)N=c1sccn1Cc1ccc(Cl)cc1Cl	Pf growth 48h inconclusive, HCV inh 0.562µM, Pf growth 96h 11.7µM (no result: NS1 function inh)
COC(=O)c1sc(-c2ccc(C(C)(C)C)cc2)cc1NC(=O)CSCC(=O)O	none
NC(=O)c1c(NC(=O)COC(=O)c2ccc(S(=O)(=O)Nc3ccccc3)cc2)sc2c1CCCC2	HCV inh inconclusive (no result: NS1 function inh)
COc1cccc(C2CC(c3ccc(NS(C)(=O)=O)cc3)=NN2C(=O)c2ccccc2)c1OC (stereo not drawn)	Pf growth 48h inconclusive (no result: NS1 function inh)
Cc1ccccc1NC(=O)CN1C(=O)N/C(=C\c2ccccc2OCc2ccc(C(=O)O)cc2)C1=O	none
C=CC(C)(C)c1[nH]cnc1/C=C1\NC(=O)C(C(C)C)NC1=O (stereo not drawn)	Pf growth 48h inconclusive, HCV inh inconclusive, Pf growth 96h 2.1µM
O=C(Nc1cccc(S(=O)(=O)N2CCCCC2)c1)C1CC(=O)N(Cc2ccccc2)C1 (stereo not drawn)	Pf growth 48h 13µM, Pf growth 96h inconclusive (no result: NS1 function inh)
Cc1cccc(CN(C)C)c1OC(=O)N(C)C	Pf growth 96h 5.9µM
Cc1nn(CC(O)COc2ccc3c(c2)CCC3)c(C)c1C (stereo not drawn)	HCV inh inconclusive (no result: Pf growth 96h)
COc1ccc(/C(=N/O)C(C)(C)NO)cc1	Pf growth 96h 8.3µM (no result: Pf growth 48h)
COc1ccc(CCNC(=S)N2CCC(C(=O)c3ccc(F)cc3)CC2)cc1OC	Pf growth 48h inconclusive, HCV inh 0.501µM (no result: NS1 function inh)
COc1ccc(-n2nc(C(=O)NCC(=O)Nc3cc(OC)c(OC)c(OC)c3)c3ccccc3c2=O)cc1	Pf growth 48h 9.3µM
CCN(CC)CCn1c(SCC(=O)Nc2ccc(F)cc2)nc2c(sc3ccccc32)c1=O	Pf growth 48h 9.3µM, Pf growth 96h inconclusive (no result: HCV inh, AMA1-RON2 inh, NS1 function inh)

Source: PubChem (National Center for Advancing Translational Sciences (NCATS))
